Reference: PubChem BioAssay AID686978 (National Center for Advancing Translational Sciences (NCATS), 2013)
The campaign covered roughly 420,000 compounds. About 64,000 (15%) were called active. About 27% were inconclusive and are not listed. Only a sample is shown. Unmarked numbers belong to inactive results. Calls come from the whole dose curve; as a rule, active = well fitted inhibition curve with a large enough effect; inconclusive = small, poorly fitted or top-dose-only effect; inactive = flat fitted curve, though single readings scatter.

Assay: qHTS for Inhibitors of human tyrosyl-DNA phosphodiesterase 1 (TDP1): qHTS in cells in absence of CPT; note: nearly all actives have a fitted effect of over 55% in size
Details: DT40 Tdp1-/- hTDP1 cells, no CPT, ATP luminescence, 48 h; activity change, negative = growth inhibition: at 46.2 µM (top of the series)
In short: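 DT40 Tdp1-/-;hTDP1 cells, no CPT (DMSO vehicle only), 400 cells/well; compounds pin-transferred; ≥48 hr, 37 °C; CellTiter-Glo 30 min RT dark, luminescence read.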
% is set by controls: 0 for no effect and ±100 for the full control effect; potency is the fitted concentration of half-maximal effect.

Row | SMILES | activity change, negative = growth inhibition [%] | Potency
1 | CC(=O)Nc1ccc(S(=O)(=O)N2CCCC2C(=O)O)cc1 (stereo unspecified) | -2.04 | –
2 | S=C(NC1CCCCC1)NN1CCOCC1 | 11.9 | –
3 | O=C(CNC(=O)c1ccco1)NNC(=O)c1ccc(Br)cc1 | 17.5 | –
4 | O=C(Nc1ncccc1O)c1ccc(C(=O)c2ccccc2)cc1 | – | 23.1 µM (active)
5 | Cc1cc(CNC(=O)C2CCC(=O)N(CCc3ccc(Cl)cc3)C2)no1 (stereo unspecified) | -5.14 | –
6 | O=C(COC(=O)C12CC3CC(CC(C3)C1)C2)NCc1ccco1 | -3.59 | –
7 | CSc1nc(-c2ccccc2Cl)nc2c1Cc1c(CO)cnc(C)c1O2 | – | 18.4 µM (active)
8 | Cc1nnc(SCC(=O)N2CCc3ccccc3C2)s1 | – | inactive
9 | Cc1cc(/C=N/NC(=O)c2cccnc2)c(C)n1CC(C)C | -0.506 | –
10 | NC(=O)C(=O)N/N=C/c1ccc([N+](=O)[O-])o1 | – | 15 µM (active)
11 | CCOC(=O)c1c(N)nn(C(=O)c2ccccc2)c1-c1ccccc1 | 8.93 | –
12 | CCN(CC)CCCNC(=O)CCn1nc(-c2ccc(Cl)cc2)ccc1=O | -12.9 | –
13 | Cc1cnc(NC(=O)CSc2nnc(C)s2)s1 | 7.27 | –
14 | CCCS(=O)(=O)NC(=O)C1(C)CCCN(C(=O)c2cccs2)C1 (stereo unspecified) | 1.68 | –
15 | COc1ccc(-c2noc(CSc3nnc(-c4ccccc4)n3-c3ccc(F)cc3)n2)c(OC)c1 | – | 20.6 µM (active)
16 | C=CCOc1cccc(C2C(C(=O)c3ccc(C)o3)=C(O)C(=O)N2CCCn2ccnc2)c1 (stereo unspecified) | 15.9 | –
17 | O=C(O)c1cc([N+](=O)[O-])c(Nc2cccc3ccccc23)c([N+](=O)[O-])c1 | -10 | –
18 | C=CCNC(=S)NNC(=O)c1cc(Cl)ccc1OC | 3.87 | –
19 | CNC(=S)NNC(=O)c1cccn(Cc2ccccc2)c1=O | 18.9 | –
20 | O=C(NCc1ccccc1)C1CCCN(S(=O)(=O)c2cccs2)C1 (stereo unspecified) | -15.2 | –
21 | Cc1[nH]n(-c2cccc(Cl)c2)c(=O)c1-c1ccc(Cl)cc1 | – | 16.4 µM (active)
22 | COc1ccc(NC(=O)CSc2nc(C)cs2)cc1 | -29.3 | –
23 | COc1ccccc1/C=N/N1CCN(Cc2ccccc2Cl)CC1 | 9.68 | –
24 | CC(NC(=O)COC(=O)c1ccc2c(c1)OCO2)c1ccccc1 (stereo unspecified) | 2.55 | –

Row | SMILES | activity change, negative = growth inhibition [%] | Potency
25 | CCNC(=O)c1cccc(NC(=O)C2CC(=O)N(CCc3ccccc3)C2)c1 (stereo unspecified) | 7.49 | –
26 | CCOc1ccc(NC(=O)CN(C)C(=O)CSc2ccccc2)cc1OCC | -10 | –
27 | CC1(c2ccccc2Cl)NC(=O)N(CC(=O)NC(=O)NCc2ccco2)C1=O (stereo unspecified) | -5.22 | –
28 | NC(=O)C(Cc1ccccc1)NC(=O)C12CC3CC(CC(C3)C1)C2 (stereo unspecified) | -27.5 | –
29 | CC(=O)N1CCN(CCN=CC2=C(O)CC(C)(C)CC2=O)CC1 | -2.47 | –
30 | Cc1csc2nc(COc3ccc(NC(=O)COc4ccccc4)cc3)cc(=O)n12 | -5.67 | –
31 | CC(=O)OC1CCC2(O)CC1(C)CCC1C2CC1(C)C (stereo unspecified) | -13.3 | –
32 | Cc1cccc(Cn2c(SCCO)nc3c2c(=O)n(C)c(=O)n3C)c1 | – | 14.6 µM (active)
33 | Cn1ncc2c(Nc3cccc4ccccc34)ncnc21 | -26.8 | –
34 | COc1ccc(OCC(=O)Nc2ccc(NC(=O)c3ccco3)c(C)c2)cc1 | 0.455 | –
35 | COc1ccccc1NC(=O)Cn1cnc2ccc(S(=O)(=O)N3CCC(C)CC3)cc2c1=O | – | 23.1 µM (active)
36 | CCOc1ccc(CN(Cc2ccco2)C(c2cccs2)c2nnnn2C(C)(C)C)cc1 (stereo unspecified) | – | 16.4 µM (active)
37 | CC(Sc1nncn1C)C(=O)NCCC1=CCCCC1 (stereo unspecified) | -19.3 | –
38 | CN1C(=O)c2ccccc2Sc2ccc(NC(=O)Cc3ccc(Cl)cc3)cc21 | – | 16.4 µM (active)
39 | Cc1ccc(C(=O)N/C(=C/c2cccs2)C(=O)NCC2CCCO2)cc1 (stereo unspecified) | -6.29 | –
40 | CCN(CC)CCNc1ccc(Cl)cc1[N+](=O)[O-] | -24.4 | –
41 | CCC(=O)Nc1nnc(S(=O)(=O)N2CCCc3ccccc32)s1 | -17.1 | –
42 | OC[C@@H]1O[C@H](n2cnc3c(SCc4ccccc4)ncnc32)[C@H](O)[C@H]1O | – | 11.2 µM (active)
43 | COc1ccc(C)cc1Nc1nc(-c2c(C)[nH]c3ccccc23)cs1 | -22.6 | –
44 | C[C@H]1CN([C@@H](C)CO)C(=O)CCCn2cc(nn2)CO[C@@H]1CN(C)S(=O)(=O)c1ccccc1C#N | -18.8 | –
45 | CCOC(=O)CSC1=N/C(=C/c2ccc(-n3cncn3)cc2)C(=O)N1C(C)=O | – | 11.6 µM (active)
46 | COc1ccc(CCNC(=S)N2CCN(S(=O)(=O)c3ccc(Cl)cc3)CC2)cc1 | -6.86 | –
47 | CC(C)(C)OC(=O)C[C@H]1C/C=C\C[C@@H](CC(=O)N[C@H](CO)Cc2ccccc2)C(=O)NC[C@@H](c2ccccc2)OC1=O | – | 18.4 µM (active)
48 | COC(=O)Cc1ccc(OCC(=O)NC2CCCC2)cc1 | 0.278 | –

Row | SMILES | activity change, negative = growth inhibition [%] | Potency
49 | O=C(NC1CCCC1)C(c1c(F)cccc1Cl)N(C(=O)c1csnn1)C1CC1 (stereo unspecified) | -3.6 | –
50 | CC1Cc2ccccc2N1CC(=O)Nc1ccc2c(c1)OC(F)(F)O2 (stereo unspecified) | -23.1 | –
51 | Cn1c(NN)nc2sc3c(c2c1=O)CCC3 | – | 29.1 µM (active)
52 | COc1ccc(C2(O)C(=O)Nc3ccccc32)cc1 (stereo unspecified) | -6.73 | –
53 | C/C(=N/NC(=O)CCc1ccccc1)c1ccco1 | 18 | –
54 | O=c1c2c(nc3nc[nH]n13)CCC2 | 8.28 | –
55 | CCCN1CCc2nc(N3CCN(C)CC3)ncc2C1 | -13.9 | –
56 | Cc1nnc(SCC(=O)NC(=O)NC2CCCC2)n1N | -14.4 | –
57 | Cc1onc(-c2ccccc2)c1C(=O)N1CCOCC1 | -11 | –
58 | CCn1c(/C=C/Nc2ccccc2)[n+](CC)c2ccc(C(=O)OCC(F)(F)F)cc21 | – | 14.6 µM (active)
59 | Cc1ccc(S(=O)(=O)/N=C(/NC(=S)Nc2c(C)n(C)n(-c3ccccc3)c2=O)c2ccccc2)cc1 | 14.8 | –
60 | NC1=NC2(CCCCC2)N(c2ccc(F)cc2F)C(N)=N1 | -19.6 | –
61 | C=CCn1cc(Cl)cc(C(=O)Nc2ccccc2)c1=O | 7.08 | –
62 | Cc1sc2ncn(CC(=O)NCCCC(=O)NCc3ccc(F)cc3)c(=O)c2c1C | -8.84 | –
63 | Cc1ccc(C(=O)Nc2ccc(OCc3cc(=O)n4c5c(sc4n3)CCCC5)cc2)cc1 | -9.99 | –
64 | COc1ccc(C(=O)Nc2nc(-c3ccc(S(=O)(=O)N4CCOCC4)cc3)cs2)cc1 | – | 20.6 µM (active)
65 | NS(=O)(=O)c1ccc(NC(=O)C(=O)Nc2ccc3nc4n(c(=O)c3c2)CCCCC4)cc1 | 8.65 | –
66 | CN(Cc1ccc(CNC[C@H]2O[C@@H](n3cnc4c(N)ncnc43)[C@H](O)[C@@H]2O)o1)S(C)(=O)=O | -13.6 | –
67 | COc1ccc(N2C(=O)CN=C2Nc2cccc(C)c2C)cc1OC | -5.08 | –
68 | Cc1ccc(SCc2c(C(=O)N/N=C/C3CC=CCC3)nnn2-c2nonc2N)cc1 (stereo unspecified) | -24.7 | –
69 | Nc1nc(SCC(=O)N2CCN(S(=O)(=O)c3ccc(Cl)cc3)CC2)n[nH]1 | 19.5 | –
70 | COc1ccc(NC(=O)CCCC2CCCCC2)c(OC)c1 | -16.4 | –
71 | COc1ccc(OC)c(NC(=O)N[C@H](Cc2ccccc2)C(=O)NN)c1 | 9.7 | –
